Measured values from PubChem BioAssay (EPA / NIEHS).
Results filed as inconclusive are left out. The source made the active and inactive calls. Rule for the calls, unless noted: active = hit-call score of the fitted dose curve at least 0.9, where 1 is the maximum; inactive = score below 0.9.

Columns and labels:
[1] = target: Retinoic acid receptor RXR-alpha (Homo sapiens) (UniProt P19793); experiment: OT_NURR1_NURR1RXRa_1440: Odyssey Thera (OT) 24-hour HEK293T Protein Complementation Assay for Nurr1/retinoid X receptor (RXR) (AID 2283386; active = hit-call score of the fitted dose curve at least 0.9, where 1 is the maximum)
Method in brief: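 Cell-based binding reporter: HEK293T cells, 24 h exposure, fluorescence-detected fragment complementation, DMSO as baseline.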

[2] = read-out: Tumor necrosis factor receptor superfamily member 6 (Homo sapiens) (UniProt P25445); experiment: LTEA_HepaRG_FAS: Life Technologies and Expression Analysis (LTEA) Assay for Fas cell surface death receptor (FAS) using HepaRG (AID 2283447); details: mRNA level, 48 h; actives raise or lower the signal
Method in brief: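 FAS transcript level was measured by TaqMan qRT-PCR against three housekeeping genes after 48 h chemical exposure. Cells were HepaRG, 0.5% DMSO vehicle, with a top concentration of 100 uM and half-log dilutions over eight points, in duplicate.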

[3] = read-out: Fatty acid synthase (Homo sapiens) (UniProt P49327); experiment: LTEA_HepaRG_FASN: Life Technologies and Expression Analysis (LTEA) Assay for Fatty Acid Synthase (FASN) using HepaRG (AID 2283448); details: mRNA level, 48 h; actives raise or lower the signal;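 for AC50: differentiated human HepaRG liver cells in serum-free induction medium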
Method in brief: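 In human HepaRG cultures, 48 h chemical exposure (up to 100 uM, 0.5% DMSO) preceded TaqMan qRT-PCR of FASN.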

[4] = read-out: Cyclin D2 (CCND2), CCND2 (gene 894); experiment: LTEA_HepaRG_CCND2: Life Technologies and Expression Analysis (LTEA) Assay for Cyclin D2 (CCND2) using HepaRG (AID 2283449); details: mRNA level, 48 h; actives raise or lower the signal
Method in brief: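 CCND2 transcript levels, quantified by qRT-PCR and normalised to three housekeeping genes, were fitted bidirectionally against 0.5% DMSO. HepaRG cultures were dosed 48 h in duplicate with an 8-point half-log series up to 100 uM.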

[5] = read-out: Cyclin Dependent Kinase Inhibitor 1A (CDKN1A), CDKN1A (gene 1026); experiment: LTEA_HepaRG_CDKN1A: Life Technologies and Expression Analysis (LTEA) Assay for Cyclin Dependent Kinase Inhibitor 1A (CDKN1A) using HepaRG (AID 2283450); details: mRNA level, 48 h; actives raise or lower the signal
Method in brief: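 Cryopreserved HepaRG cells were plated and cultured 48 h, then switched to serum-free induction medium. Chemicals (eight half-log concentrations, top 100 uM, 0.5% DMSO) were applied for 48 h. Lysates underwent qRT-PCR for CDKN1A with housekeeping normalization.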

[6] = read-out: Cyclin D1 (CCND1), CCND1 (gene 595); experiment: LTEA_HepaRG_CCND1: Life Technologies and Expression Analysis (LTEA) Assay for Cyclin D1 (CCND1) using HepaRG (AID 2283451); details: mRNA level, 48 h; actives raise or lower the signal
Method in brief: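 Human liver HepaRG line; 48 h dosing, 8 conc. ≤100 uM, 0.5% DMSO; TaqMan qRT-PCR mRNA, 3 housekeeping genes; bidirectional curve fit vs DMSO.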

[7] = read-out: catalase (CAT), CAT (gene 847); experiment: LTEA_HepaRG_CAT: Life Technologies and Expression Analysis (LTEA) Assay for catalase (CAT) using HepaRG (AID 2283452); details: mRNA level, 48 h; actives raise or lower the signal;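 for AC50: TaqMan qRT-PCR signal normalized to ACTB GAPDH and POLR2A housekeeping genes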
Method in brief: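 Expression of CAT was quantified by TaqMan qRT-PCR with ACTB/GAPDH/POLR2A normalization after 48 h chemical exposure of HepaRG. Eight-point half-log series, top 100 uM, in 0.5% DMSO; gain or loss fitted against vehicle.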

[8] = read-out: flavin-containing dimethylaniline monooxygenases 3 (FMO3), FMO3 (gene 2328); experiment: LTEA_HepaRG_FMO3: Life Technologies and Expression Analysis (LTEA) Assay for flavin-containing dimethylaniline monooxygenases 3 (FMO3) using HepaRG (AID 2283453); details: mRNA level, 48 h; actives raise or lower the signal;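 for AC50: differentiated human HepaRG liver cells in serum-free induction medium; FMO3 transcript by TaqMan qRT-PCR normalized to ACTB GAPDH and POLR2A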
Method in brief: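 Eight-point concentration-response in serum-free HepaRG cultures (top 100 uM, 0.5% DMSO, 48 h). Read-out: FMO3 mRNA level normalized to three endogenous control genes, fitted bidirectionally versus vehicle.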

[9] = target: Peroxisome proliferator-activated receptor gamma (Homo sapiens) (UniProt P37231); experiment: OT_PPARg_PPARgSRC1_0480: Odyssey Thera (OT) 8-hour Protein-Complementation Assay for Peroxisome Proliferator-activated Receptor Gamma / SRC-1 Co-activator (AID 2283387; active = hit-call score of the fitted dose curve at least 0.9, where 1 is the maximum;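 note: nuclear to cytoplasmic split Venus YFP fluorescence ratio reporting PPARg SRC-1 interaction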)
Method in brief: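 Read-out: 488 nm N/C fluorescence ratio from complemented Venus YFP fragments, ≥350 cells per image, gain-of-signal fitted against DMSO baseline. Fusions of PPARg/SRC-1 with IFP1/IFP2 expressed transiently in HEK293T; compounds applied 8 h.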

[10] = target: Peroxisome proliferator-activated receptor gamma (Homo sapiens) (UniProt P37231); experiment: OT_PPARg_PPARgSRC1_1440: Odyssey Thera (OT) 24-hour Protein-Complementation Assay for Peroxisome Proliferator-activated Receptor Gamma/ SRC-1 Co-activator (AID 2283388; active = hit-call score of the fitted dose curve at least 0.9, where 1 is the maximum;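 note: nuclear to cytoplasmic ratio of reconstituted Venus YFP fluorescence in fixed imaged cells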)
Method in brief: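 Transient HEK293T, YFP fragments 1-158/159-239 (mutant IFP1/IFP2) fused to PPARg/SRC-1; 24 h dosing; fix 4% formaldehyde, Draq5; Opera imaging 488/635 nm; N/C ratio, gain vs DMSO.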

Measured: AC50

Sequence of Retinoic acid receptor RXR-alpha (Homo sapiens) (P19793 whole entry, looked up, the tested form may be a part): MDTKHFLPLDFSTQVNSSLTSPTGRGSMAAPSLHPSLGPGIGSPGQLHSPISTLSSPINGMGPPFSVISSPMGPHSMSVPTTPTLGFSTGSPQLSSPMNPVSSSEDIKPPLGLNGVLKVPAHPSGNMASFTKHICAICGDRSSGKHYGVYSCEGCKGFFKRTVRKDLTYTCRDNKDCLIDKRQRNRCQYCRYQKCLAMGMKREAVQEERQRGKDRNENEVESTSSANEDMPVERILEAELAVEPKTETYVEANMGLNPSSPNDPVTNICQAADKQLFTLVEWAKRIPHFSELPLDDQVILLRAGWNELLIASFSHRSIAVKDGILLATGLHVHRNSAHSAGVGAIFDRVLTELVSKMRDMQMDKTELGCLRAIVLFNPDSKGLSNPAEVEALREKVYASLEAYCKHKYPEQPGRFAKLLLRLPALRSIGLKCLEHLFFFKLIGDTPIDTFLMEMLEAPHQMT
Sequence of Fatty acid synthase (Homo sapiens) (P49327 whole entry, looked up): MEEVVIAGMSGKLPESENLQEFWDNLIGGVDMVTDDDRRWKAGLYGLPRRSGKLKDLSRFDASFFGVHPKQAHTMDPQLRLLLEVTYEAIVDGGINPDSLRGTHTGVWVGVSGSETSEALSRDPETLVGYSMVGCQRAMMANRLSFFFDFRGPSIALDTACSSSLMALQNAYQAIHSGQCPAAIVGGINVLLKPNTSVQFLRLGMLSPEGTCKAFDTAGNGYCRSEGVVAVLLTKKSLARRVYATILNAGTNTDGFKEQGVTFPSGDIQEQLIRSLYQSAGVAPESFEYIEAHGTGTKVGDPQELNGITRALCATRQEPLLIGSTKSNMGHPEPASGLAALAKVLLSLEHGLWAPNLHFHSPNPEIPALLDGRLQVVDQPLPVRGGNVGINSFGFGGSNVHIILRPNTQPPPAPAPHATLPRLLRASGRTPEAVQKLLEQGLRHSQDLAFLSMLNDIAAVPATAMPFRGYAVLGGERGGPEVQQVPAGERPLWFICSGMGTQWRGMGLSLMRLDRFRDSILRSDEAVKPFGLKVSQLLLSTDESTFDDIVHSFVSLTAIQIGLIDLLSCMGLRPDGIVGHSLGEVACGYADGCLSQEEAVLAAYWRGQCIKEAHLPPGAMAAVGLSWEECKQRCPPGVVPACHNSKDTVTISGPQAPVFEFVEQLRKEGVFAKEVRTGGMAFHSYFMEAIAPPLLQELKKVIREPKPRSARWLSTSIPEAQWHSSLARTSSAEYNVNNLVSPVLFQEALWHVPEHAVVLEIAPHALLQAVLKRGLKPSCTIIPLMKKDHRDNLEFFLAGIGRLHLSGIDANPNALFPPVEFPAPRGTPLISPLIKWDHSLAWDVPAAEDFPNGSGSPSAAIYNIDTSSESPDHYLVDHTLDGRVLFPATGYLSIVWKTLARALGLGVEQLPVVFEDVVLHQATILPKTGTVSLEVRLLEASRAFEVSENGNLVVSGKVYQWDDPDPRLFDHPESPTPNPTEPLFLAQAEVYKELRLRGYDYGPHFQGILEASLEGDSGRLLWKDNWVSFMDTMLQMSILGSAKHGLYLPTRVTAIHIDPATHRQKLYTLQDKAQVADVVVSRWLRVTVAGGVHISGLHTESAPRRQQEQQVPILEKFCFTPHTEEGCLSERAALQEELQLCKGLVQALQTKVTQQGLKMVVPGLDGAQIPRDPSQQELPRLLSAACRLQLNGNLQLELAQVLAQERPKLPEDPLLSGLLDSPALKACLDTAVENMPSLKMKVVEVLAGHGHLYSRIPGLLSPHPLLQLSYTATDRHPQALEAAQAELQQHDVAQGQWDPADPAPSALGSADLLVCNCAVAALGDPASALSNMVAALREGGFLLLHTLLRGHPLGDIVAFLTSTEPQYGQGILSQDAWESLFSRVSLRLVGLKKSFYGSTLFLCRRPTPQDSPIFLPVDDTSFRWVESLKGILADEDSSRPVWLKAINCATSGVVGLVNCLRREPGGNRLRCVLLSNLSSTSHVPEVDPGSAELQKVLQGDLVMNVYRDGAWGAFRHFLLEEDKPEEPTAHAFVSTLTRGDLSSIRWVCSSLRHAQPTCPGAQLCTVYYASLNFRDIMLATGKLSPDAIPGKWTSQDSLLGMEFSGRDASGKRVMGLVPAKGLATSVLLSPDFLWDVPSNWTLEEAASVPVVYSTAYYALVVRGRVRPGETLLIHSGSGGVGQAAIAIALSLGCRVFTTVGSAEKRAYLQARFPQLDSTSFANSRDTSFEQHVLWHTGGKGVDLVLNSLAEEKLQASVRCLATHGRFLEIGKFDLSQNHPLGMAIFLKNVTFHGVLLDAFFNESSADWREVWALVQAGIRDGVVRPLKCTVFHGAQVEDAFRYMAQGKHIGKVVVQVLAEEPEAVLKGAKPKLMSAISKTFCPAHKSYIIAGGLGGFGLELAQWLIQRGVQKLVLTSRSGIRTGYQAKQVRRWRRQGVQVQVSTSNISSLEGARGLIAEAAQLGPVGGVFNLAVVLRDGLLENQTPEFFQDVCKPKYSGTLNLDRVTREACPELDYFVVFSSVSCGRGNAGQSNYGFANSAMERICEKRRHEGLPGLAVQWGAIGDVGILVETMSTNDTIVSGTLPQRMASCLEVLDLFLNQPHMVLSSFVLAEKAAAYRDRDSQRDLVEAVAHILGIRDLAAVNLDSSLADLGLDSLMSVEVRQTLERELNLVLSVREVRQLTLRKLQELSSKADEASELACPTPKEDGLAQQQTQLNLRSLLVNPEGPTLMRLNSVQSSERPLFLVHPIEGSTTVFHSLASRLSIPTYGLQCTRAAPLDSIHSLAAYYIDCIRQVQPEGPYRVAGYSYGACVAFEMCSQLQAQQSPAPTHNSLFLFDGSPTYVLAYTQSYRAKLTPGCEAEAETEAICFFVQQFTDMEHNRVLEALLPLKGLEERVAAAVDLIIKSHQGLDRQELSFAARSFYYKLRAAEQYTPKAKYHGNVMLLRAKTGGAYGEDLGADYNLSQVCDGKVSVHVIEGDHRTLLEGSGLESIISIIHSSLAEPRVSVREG
Sequence of Peroxisome proliferator-activated receptor gamma (Homo sapiens) (P37231 whole entry, looked up, the tested form may be a part): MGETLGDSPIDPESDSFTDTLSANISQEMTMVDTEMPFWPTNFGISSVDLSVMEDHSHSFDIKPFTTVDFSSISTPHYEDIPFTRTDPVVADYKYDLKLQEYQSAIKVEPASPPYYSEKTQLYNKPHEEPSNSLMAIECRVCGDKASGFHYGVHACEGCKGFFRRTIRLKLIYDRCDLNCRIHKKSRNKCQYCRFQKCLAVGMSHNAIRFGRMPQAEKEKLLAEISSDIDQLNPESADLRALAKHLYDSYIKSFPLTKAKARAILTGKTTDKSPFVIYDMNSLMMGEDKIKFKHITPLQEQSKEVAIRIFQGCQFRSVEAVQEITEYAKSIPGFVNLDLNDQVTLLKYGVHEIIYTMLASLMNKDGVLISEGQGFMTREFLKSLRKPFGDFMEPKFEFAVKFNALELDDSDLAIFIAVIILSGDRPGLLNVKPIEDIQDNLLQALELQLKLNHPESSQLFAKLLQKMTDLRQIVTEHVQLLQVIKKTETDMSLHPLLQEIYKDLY

CCCCC(CC)COC(=O)CCCCCCCC(=O)OCC(CC)CCCC (stereo unspecified)
not listed: [9] | [10]
inactive: all other assays above

NC1CCCCC1
inactive: all assays above

O=C1CCCCC1
inactive: all assays above

CN(C)CCCN(C)CCCN(C)C
not listed: [4]
inactive: all other assays above

O=NO
not listed: [4]
inactive: all other assays above

CCCCCCCCCCCCCCCCO
active: [7] 9.92 µM
inactive: all other assays above

Nc1nc(=S)c2[nH]cnc2[nH]1
active: [2] 3.1 µM | [3] 9.16 µM | [5] 6.05 µM | [7] 7.04 µM | [8] 6.74 µM
inactive: all other assays above
